Compound activity deposited in PubChem by several laboratories.
In the library only some 4.2% were active in any assay of this set; here they are far more common.
MITF act – activators of MITF-driven TRPM1 promoter reporter, primary screen, cell-based, SK-MEL-5, luciferase, single point; SK-MEL-5 TRPM1-promoter luciferase, 24 h; % of positive control, neutral wells = 0; actives 0.75% (n = 300,000); AID 588334, 2011; activation, % at 12.5 µM;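 active means mean activation of at least 80% with every replicate also reaching 80%; inconclusive means mean reaches 80% but some replicate falls short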;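 further: 0% = neutral control wells and 100% = parthenolide positive control wells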
GAA850 FXN act – FXN promoter activators, primary screen, cell-based, luciferase luminescence, HEK293 lucGAA850; actives 0.56% (n = 360,000); HEK293 lucGAA850 FXN promoter luciferase reporter, 24 h; percent of 10 µM SAHA response; activation, % at 6 µM;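 active means activation above the average of all compounds screened plus 3 SD, cutoff fixed separately per campaign, cut at about 7.5% in these data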;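 further: 0% = DMSO wells and 100% = 10 µM SAHA wells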
esBAF inh – Bmi1 luciferase reporter increase in mESCs, primary screen, esBAF inhibitor project, mouse ES cells, Bmi1 luciferase knock-in, single point | 24 h; 100% = twice the neutral-well signal | reporter increase, % at 12.5 µM | actives 2% (n = 350,000); in the data active means activation above about 40%; inconclusive means no clear call, values can overlap the other calls;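 further: 0% = median of the plate's neutral control wells and 100% = double that signal; a rise in the Bmi1 reporter signal indicates esBAF inhibition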
Wnt act – Wnt/beta-catenin pathway activators, primary screen, cell-based, plate reader, single point | activation, % at 9.35 µM | actives 1.2% (n = 300,000) | Wnt/beta-catenin reporter cell assay, activator; in the data active means activation above about 30%, passing the limit was not always enough; inconclusive means no clear call, values can overlap the other calls;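 further: 0% = neutral control wells and 100% = positive control wells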
AHR act – AHR activators, primary screen, cell-based, luminescence, luciferase reporter, human | Aryl hydrocarbon receptor (Homo sapiens), P35869 | AHR-responsive luciferase reporter cells | activation, % at 5 µM | actives 2.5% (n = 320,000) | AID 2796, 2010; in the data active means activation above about 47%;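 further: 0% = vehicle wells and 100% = reference agonist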
Target sequence (P35869 whole entry, looked up): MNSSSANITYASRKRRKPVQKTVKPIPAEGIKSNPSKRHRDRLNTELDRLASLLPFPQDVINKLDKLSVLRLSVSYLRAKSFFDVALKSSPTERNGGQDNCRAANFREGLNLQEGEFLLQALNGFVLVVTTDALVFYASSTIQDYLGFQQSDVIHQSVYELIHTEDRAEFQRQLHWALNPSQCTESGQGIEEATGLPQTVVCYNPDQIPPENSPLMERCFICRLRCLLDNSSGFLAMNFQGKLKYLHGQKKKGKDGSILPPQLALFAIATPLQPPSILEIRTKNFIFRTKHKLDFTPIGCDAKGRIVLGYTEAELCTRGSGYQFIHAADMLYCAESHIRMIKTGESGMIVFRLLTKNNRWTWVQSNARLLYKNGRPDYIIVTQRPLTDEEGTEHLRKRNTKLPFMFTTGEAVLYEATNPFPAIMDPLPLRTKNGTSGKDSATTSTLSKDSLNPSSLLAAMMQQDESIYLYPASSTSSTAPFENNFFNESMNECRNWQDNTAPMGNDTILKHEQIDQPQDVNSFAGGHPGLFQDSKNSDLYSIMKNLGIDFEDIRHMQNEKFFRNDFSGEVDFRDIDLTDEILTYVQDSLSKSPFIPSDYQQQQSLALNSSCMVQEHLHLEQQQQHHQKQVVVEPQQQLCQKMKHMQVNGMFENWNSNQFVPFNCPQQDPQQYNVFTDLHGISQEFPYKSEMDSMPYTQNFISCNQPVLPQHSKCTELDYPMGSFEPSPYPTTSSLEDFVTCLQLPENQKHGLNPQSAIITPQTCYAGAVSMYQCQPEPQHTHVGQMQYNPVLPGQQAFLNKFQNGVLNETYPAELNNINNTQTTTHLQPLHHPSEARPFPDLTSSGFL
AHR act cf – AHR activators, confirmation, cell-based, luminescence, luciferase reporter, human; shares compounds with AHR act; human cells, AHR-responsive luciferase reporter; activation, % at 9 µM; actives 87% (n = 2,300); in the data active means activation above about 49%;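 further: HepG2 hepatoma cells carrying a DRE-driven firefly luciferase reporter; 0% = vehicle wells and 100% = reference agonist wells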
PXR counter – human PXR activators, counter-screen for AHR activator project, cell-based, luciferase luminescence | cell-based PXR reporter | activation, % at 11.6 µM | AID 434939, 2010 | actives 88% (n = 2,300) | shares compounds with AHR act; in the data active means activation above about 11%;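 further: human hepatoma DPX-2 cells expressing full-length human PXR; 0% = DMSO and 100% = reference agonist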
* = called active by the depositor.

For O=C(Nc1ccc(Cl)cc1)c1cccc(NC2=NC3CS(=O)(=O)CC3S2)c1 (stereo unspecified) the results were GAA850 FXN act 2.0, esBAF inh -4.1, Wnt act -0.1, AHR act 181.9*, AHR act cf 117.0* and PXR counter 18.7*.
`CC(=O)N1CC=C2C(C#N)=C(N)C(C#N)(C#N)C(CCc3ccccc3)C2C1` (stereo unspecified) gave MITF act -21.5, GAA850 FXN act 0.9, esBAF inh -8.8, Wnt act 13.2, AHR act 80.2*, AHR act cf 73.4* and PXR counter 23.6*.
O=C(CCCl)Nc1nc2c(s1)CCc1ccccc1-2 was read as MITF act -31.1, GAA850 FXN act -2.7, esBAF inh -5.1, Wnt act -10.0, AHR act 99.4*, AHR act cf 111.9* and PXR counter 30.7*.
`CC(NC(=O)Cn1cc2c(n1)CCCCC2)c1ccccc1` (stereo unspecified) gave MITF act -1.6, GAA850 FXN act 1.4, esBAF inh -9.7, Wnt act 1.0 and AHR act -0.2.
Screening CC1(C)CC(=O)C2=C(C1)NC(=O)NC2c1ccc(Cl)cc1 (stereo unspecified) returned GAA850 FXN act -2.0, esBAF inh -3.2, Wnt act -2.1 and AHR act -1.8.
Screening CCn1c(=O)cc(OCC(=O)NC2CC2)c2ccccc21 returned MITF act 2.6, GAA850 FXN act 1.9, esBAF inh 0.1, Wnt act -1.2, AHR act 97.2*, AHR act cf 83.7* and PXR counter 24.8*.
For Cc1ccccc1-c1nc(-c2ccc(Br)o2)no1 the results were MITF act 32.0, GAA850 FXN act 4.3, esBAF inh 15.1, Wnt act inconclusive, AHR act 102.0*, AHR act cf 127.0* and PXR counter 49.0*.
For COC(=O)N/N=C(\CCC(=O)O)c1cccs1 the results were MITF act -0.7, GAA850 FXN act 3.5, Wnt act 4.7 and AHR act 7.7.
O=C(O)C(Cc1ccccc1N(CCO)CCO)N1C(=O)c2ccccc2C1=O (stereo unspecified) was read as MITF act -3.1, GAA850 FXN act -0.2, esBAF inh -6.5 and Wnt act -6.8.
`c1ccc(-c2noc(C34CC5CC(CC(C5)C3)C4)n2)cc1` gave MITF act 17.1, GAA850 FXN act 0.2 and AHR act 2.2.
For CN(C)C(=O)c1cccc(-c2cccc(-c3nc(C(=O)NCc4ccccc4)cc4c3[C@H](CCO)N([S@@](=O)C(C)(C)C)C4)c2)c1 the results were esBAF inh 8.8.
C=CCCC(=O)Nc1nc(C)c(-c2csc(Nc3ccccc3OC)n2)s1 was read as MITF act -25.2, GAA850 FXN act -5.3, esBAF inh -5.2, Wnt act -14.6, AHR act 101.0*, AHR act cf 64.8* and PXR counter 30.6*.
Screening Cc1[nH]c2ccccc2c1C(=O)COc1ccccc1 returned MITF act 10.5, GAA850 FXN act 1.5, Wnt act 9.6, AHR act 135.0*, AHR act cf 127.9* and PXR counter 30.0*.
Screening CN1C(=O)c2cc(NC(=O)Nc3ccccc3F)ccc2OC[C@H]2O[C@H](CC(=O)O)CC[C@H]21 returned esBAF inh 1.8.
Screening FC(F)(F)c1nnc(-c2ccccc2)nc1N1CCCC1 returned MITF act 2.3, GAA850 FXN act 1.4, esBAF inh 7.3, Wnt act -0.2, AHR act 85.2*, AHR act cf 130.7* and PXR counter 51.7*.
Cc1ccc(S(=O)(=O)NCC[C@@H]2CC[C@@H](NC(=O)c3ccccn3)[C@@H](CO)O2)cc1 was read as esBAF inh -1.4.
For CCNC(=S)Nc1ccc(Cl)c([N+](=O)[O-])c1 the results were MITF act 0.5, GAA850 FXN act 2.1, esBAF inh 10.5, Wnt act 1.1, AHR act 99.0*, AHR act cf 50.2* and PXR counter 17.6*.
For Cn1cnc(CCNC(=O)[C@@H]2[C@@H](CO)[C@@H]3Cn4c(cccc4=O)[C@@H]3N2C(=O)Nc2ccccc2)c1 the results were esBAF inh 5.3.
Screening CO[C@H]1CN(C)C(=O)c2cc(NC(=O)c3ccccc3F)ccc2OC[C@@H](C)N(C)C[C@@H]1C returned esBAF inh -0.4.
Screening CCCNC(=O)C[C@H]1CC[C@@H]2[C@H](COC[C@H](O)CN2C(=O)Nc2ccccc2OC)O1 returned esBAF inh -14.0.
Cc1[nH]c2ccccc2c1/C=N/NC(=O)c1cccc(F)c1 was read as MITF act 6.1, GAA850 FXN act 3.2, Wnt act -0.4 and AHR act 42.5.
`COc1ccc(CC(=O)N/N=C/c2cc(Br)cs2)cc1OC` gave MITF act 0.7, GAA850 FXN act 0.3, esBAF inh 1.8, Wnt act -0.5 and AHR act -0.1.
Screening Cc1nc(C)c(C(=O)N/N=C/c2c[nH]c3ccccc23)s1 returned MITF act -1.7, GAA850 FXN act -0.7, AHR act 84.4* and AHR act cf 47.3*.
Screening O=C1CC(c2ccccc2)CC(O)=C1C=Nc1ccc(O)cc1 (stereo unspecified) returned MITF act 1.1, GAA850 FXN act -0.4, Wnt act -0.6, AHR act 82.8*, AHR act cf 67.4* and PXR counter 14.3*.
`CCOC(=O)c1sc(N/N=C/c2ccc(N(C)C)cc2)nc1C` gave MITF act 12.1, GAA850 FXN act 2.9, esBAF inh -4.2, Wnt act -0.7, AHR act 129.9*, AHR act cf 85.5* and PXR counter 10.6*.
Cc1noc(C)c1NC(=O)N(C)C[C@H]1Oc2ccc(NS(C)(=O)=O)cc2C(=O)N([C@@H](C)CO)C[C@@H]1C was read as esBAF inh -4.2.
O=[N+]([O-])c1cccc(CSc2nc3ccccc3[nH]2)c1 was read as MITF act 34.9, GAA850 FXN act 3.4 and AHR act 25.7.
`FC(F)(F)c1ccc(Cl)c(NC(=S)N/N=C/c2ccccc2C(F)(F)F)c1` gave MITF act 5.4, GAA850 FXN act 1.1, Wnt act -5.8, AHR act 104.8*, AHR act cf 55.1* and PXR counter 74.1*.
`Cc1ccc(-c2cn(-c3ccccc3)c(=S)[nH]2)cc1C` gave MITF act 123.2*, GAA850 FXN act 3.5, esBAF inh inconclusive, Wnt act 37.6*, AHR act 80.7*, AHR act cf 11.9 and PXR counter 38.2*.
Screening N#Cc1nc(COc2ccc(Cl)cc2)oc1N1CCCCCC1 returned MITF act 13.7, GAA850 FXN act -1.1, esBAF inh 5.8, Wnt act 1.1 and AHR act 0.1.
